Screens as filed in PubChem.
EWS-Fli inh = inhibitors of EWS/Fli oncoprotein transcriptional activity | A673 NR0B1-luciferase reporter, viability-normalised | inhibition, % at 12.6 µM | actives 0.67% (n = 350,000) | AID 651661;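 active = mean inhibition of at least 50% after viability correction, with every replicate also passing that limit; inconclusive = mean reaches 50% but only one of two replicates passes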;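 also: firefly luciferase signal divided by Alamar Blue viability fluorescence both relative to DMSO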
TWEAK-Fn14 inh = TWEAK-Fn14 signaling inhibition. TWEAK-stimulated Fn14 reporter cells, luciferase luminescence, 8 h. inhibition, % at 10 µM. actives 2% (n = 360,000); in the data active = inhibition above about 50%
TROY NFkB inh = TROY signaling inhibition; AID 1347056; actives 0.98% (n = 360,000); inhibition, % at 10 µM; Q293 LMP1-TROYcd NF-kB luciferase reporter, 4 h;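 active = compounds whose plate-normalised and pattern-corrected inhibition of the luciferase reporter signal at the single screening dose is 50% or more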
LGR2 inh = Drosophila LGR2 receptor signaling inhibition. HEK293 LGR2, CRE-luciferase, bursicon-stimulated, 4 h. inhibition, % at 9.99 µM. actives 0.35% (n = 380,000). AID 720647;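 active = drop in luminescence signal, shown as inhibition above about 50% in the replicate tests, limit read from the data, passing the limit was not always enough; inconclusive = probably only some replicates passing the limit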;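 also: agonist challenge used bursicon conditioned medium at about half maximal strength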
EBV LMP1 NFkB = Epstein-Barr LMP1 NF-kappaB reporter inhibition; actives 0.69% (n = 350,000); inhibition, % at 12.5 µM; LMP1-induced NF-kappaB luciferase reporter cells, luminescence; in the data active = inhibition above about 41%; inconclusive = no clear call, values can overlap the other calls;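 also: 0% = neutral control wells and 100% = reference inhibitor control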
DNA binding = binds DNA displacing acridine orange; shares compounds with EWS-Fli inh; salmon sperm DNA acridine orange fluorescence polarization; AC35, µM (titrated, usually from 68 µM), for the others: top-dose activity change, negative = DNA binding; actives 2% (n = 640);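 active = fitted curve reaches a 35% signal fall AC35 below twice the sample's top valid tested dose, actives reach about 48 µM in these data; inactive = the rest, including activity in the rising direction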;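 also: lower polarization ratio signals compound binding to DNA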
* marks the source's active call; other numbers are inactive results. Hits are enriched below; roughly 2.6% of the tested compounds scored in any of these assays.

`O=C(c1ccc2c(c1)OCO2)N1CC(=O)N2[C@@H](CO)[C@@H](c3ccc(C#Cc4ccccc4)cc3)[C@@H]2C1` gave EWS-Fli inh 1.6 and LGR2 inh 22.9.
`O=C(c1nnsc1S(=O)c1ccc(Cl)cc1)N1CCOCC1` (stereo not drawn) gave EWS-Fli inh 77.9*, TWEAK-Fn14 inh 86.3*, TROY NFkB inh 50.9*, EBV LMP1 NFkB 23.5 and DNA binding -9.7%.
Screening C[C@@H]1CN([C@@H](C)CO)S(=O)(=O)c2ccc(C#CC(C)(C)O)cc2O[C@@H]1CN(C)Cc1ccncc1 returned EWS-Fli inh -2.0 and LGR2 inh -8.1.
For COC(=O)C[C@H]1CC[C@H]2[C@H](COc3ccc(NC(=O)Nc4cccc(Cl)c4)cc3C(=O)N2C)O1 the results were EWS-Fli inh 79.6*, LGR2 inh 4.0 and DNA binding -4.3%.
For Cc1ccc(O)c(C=Nc2cc(C)ccc2O)c1 the results were TWEAK-Fn14 inh 36.9, TROY NFkB inh 22.3 and EBV LMP1 NFkB -15.4.
Screening CC(C)NC(=O)N(C)C[C@H]1Oc2ccc(NC(=O)Cn3cnnn3)cc2C(=O)N([C@H](C)CO)C[C@H]1C returned EWS-Fli inh 1.2 and LGR2 inh 0.2.
Screening O=C(Nc1cccc(S(=O)(=O)N2CCCC2)c1)c1ccc(Cl)nc1 returned EWS-Fli inh 51.1*, TWEAK-Fn14 inh 12.9, TROY NFkB inh 9.9, LGR2 inh 14.8, EBV LMP1 NFkB 12.6 and DNA binding -10.8%.
`O=C(O)C[C@H]1C[C@@H]2c3cc(NC(=O)Nc4ccc(C(F)(F)F)cc4)ccc3O[C@@H]2[C@H](CO)O1` gave EWS-Fli inh -1.2 and LGR2 inh 0.4.
C[C@H]1CN([C@@H](C)CO)S(=O)(=O)c2ccc(C#CC(C)(C)O)cc2O[C@@H]1CN(C)Cc1ccc(-c2ccccc2)cc1 was read as EWS-Fli inh 68.0*, LGR2 inh 53.8* and DNA binding 3.8%.
C/C(=N\OCc1cccc(C(=O)O)c1)c1ccc(Cl)cc1 was read as EWS-Fli inh 84.2*, TWEAK-Fn14 inh -4.4, TROY NFkB inh -72.7, LGR2 inh 100.3* and DNA binding -13.8%.
For CC(C)N1C/C(=C/c2cccnc2)C(=O)/C(=C/c2cccnc2)C1 the results were EWS-Fli inh 69.5*, TWEAK-Fn14 inh -10.9, TROY NFkB inh -9.0, LGR2 inh 23.5, EBV LMP1 NFkB inconclusive and DNA binding -10.9%.
C[C@@H]1CN([C@H](C)CO)C(=O)c2cc(NS(=O)(=O)c3cccs3)ccc2O[C@H]1CN(C)S(=O)(=O)c1ccc(Cl)cc1 was read as EWS-Fli inh -5.8.
Cc1noc(C)c1S(=O)(=O)Nc1ccc2c(c1)C(=O)N([C@@H](C)CO)C[C@H](C)[C@@H](CN(C)S(=O)(=O)c1cn(C)cn1)O2 was read as EWS-Fli inh -13.3 and LGR2 inh 1.6.
C[C@@H]1CN([C@@H](C)CO)S(=O)(=O)c2ccc(C#Cc3ccncc3)cc2O[C@H]1CN(C)C(=O)C1CCOCC1 was read as EWS-Fli inh 70.0*, LGR2 inh -5.9 and DNA binding 1.0%.
For Cc1[nH]c(=S)sc1Cc1ccc(Cl)c(Cl)c1 the results were EWS-Fli inh 78.9*, LGR2 inh -5.3 and DNA binding -3.6%.
For Cc1ccc(/C=C/C(=O)N2CCN(S(=O)(=O)c3c(C)c(C)cc(C)c3C)CC2)o1 the results were EWS-Fli inh 85.4*, TWEAK-Fn14 inh 16.8, TROY NFkB inh 11.4, LGR2 inh 6.5, EBV LMP1 NFkB 2.7 and DNA binding 0.1%.
For COCC(=O)N(Cc1ccccc1)c1ccccn1 the results were TWEAK-Fn14 inh -13.2, TROY NFkB inh 6.4 and EBV LMP1 NFkB -7.6.
For CCCN1C[C@@H](C)[C@@H](OC)CN(C)C(=O)c2ccc(NC(=O)COC)cc2OC[C@H]1C the results were EWS-Fli inh -15.2 and LGR2 inh -2.7.
For C[C@@H]1CN([C@@H](C)CO)C(=O)c2cc(/C=C/c3ccccc3)cnc2O[C@H]1CN(C)Cc1cncnc1 the results were EWS-Fli inh -7.4 and LGR2 inh 5.7.
Screening BrC(=C\c1ccccc1)/C=N/n1cnnc1 returned EWS-Fli inh 67.5*, TWEAK-Fn14 inh 71.6*, TROY NFkB inh 16.1, LGR2 inh 85.7*, EBV LMP1 NFkB inconclusive and DNA binding -8.0%.
Screening C[C@@H]1CCCCO[C@@H](CN(C)C(=O)Nc2ccccc2)[C@@H](C)CN([C@H](C)CO)C(=O)c2cc(NC(=O)CCCN(C)C)ccc2O1 returned EWS-Fli inh -11.0 and LGR2 inh 16.2.
COc1ccc2c3c(n(C)c2c1)[C@H](CO)N(C(=O)Nc1ccc(F)cc1)CC31CN(C(=O)CC2CC2)C1 was read as EWS-Fli inh 21.1 and LGR2 inh -9.0.
`O=C1C(=O)N(CCS(=O)(=O)c2ccccc2)c2ccccc21` gave EWS-Fli inh 61.0*, TWEAK-Fn14 inh 13.5, TROY NFkB inh 12.4, LGR2 inh 14.8, EBV LMP1 NFkB 0.9 and DNA binding -9.9%.
`O=c1c(Cl)cc(Cl)nn1-c1ccccc1` gave EWS-Fli inh 64.0*, TWEAK-Fn14 inh 36.6, TROY NFkB inh 2.6, LGR2 inh -4.9, EBV LMP1 NFkB -10.8 and DNA binding 1.2%.
`C[C@@H]1CN([C@H](C)CO)C(=O)Cc2cc(N(C)C)ccc2O[C@H]1CN(C)Cc1ccc(C(=O)Nc2ccccc2N)cc1` gave EWS-Fli inh 59.0*, LGR2 inh -3.7 and DNA binding -9.1%.
For O=C(N/N=C/c1ccc[nH]1)c1cc(-c2ccc(Cl)cc2)nc2ccccc12 the results were EWS-Fli inh 54.3*, TWEAK-Fn14 inh 19.6, TROY NFkB inh 11.1, LGR2 inh 10.0, EBV LMP1 NFkB -11.8 and DNA binding -6.2%.
For C/C=C/c1ccc([C@H]2[C@@H](CO)N3C(=O)CN(S(=O)(=O)c4cccc(F)c4)C[C@@H]23)cc1 the results were EWS-Fli inh 52.0*, LGR2 inh -23.1 and DNA binding -1.6%.
For CN(C)c1ncnc2[nH]ncc12 the results were EWS-Fli inh -11.9, TWEAK-Fn14 inh -10.9, TROY NFkB inh -11.6, LGR2 inh 15.6 and EBV LMP1 NFkB -3.3.
C/C=C/c1cnc2c(c1)C(=O)N([C@@H](C)CO)C[C@@H](C)[C@@H](CN(C)C(=O)Nc1ccc(C(F)(F)F)cc1)O2 was read as EWS-Fli inh 2.6 and LGR2 inh -4.6.
For Cc1nc(N)nc(N)c1-c1ccc(Cl)c(Cl)c1 the results were EWS-Fli inh 52.9*, TWEAK-Fn14 inh 12.1, TROY NFkB inh 4.1, LGR2 inh 17.2, EBV LMP1 NFkB 19.7 and DNA binding -5.9%.
